An excerpt weighted towards active compounds, which were near 19% of everything screened.
HT1080NT lethal: kills 2HG-producing HT-1080-NT fibrosarcoma cells. HT-1080-NT fibrosarcoma viability, CellTiter-Glo ATP luminescence, 48 h. Potency, µM (top dose mostly 46.1 µM), for the others: at the highest dose activity, negative = less viability, usual class: cytotoxic. 1.6% of 360,000 active. AID 686970;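 also: NT is the 2HG producing partner of a matched IDH1 knockdown line; potency is read from the fitted curve at half-maximal effect; 0% = DMSO-treated cells and -100% = media-only wells without cells; nearly all actives have a fitted effect of over 55% in size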
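Viability by CellTiter-Glo luminescence after 48 h compound exposure at 37C of HT-1080-NT cells (750/well, RPMI, 5% FBS). % activity scaled between DMSO wells and medium-only wells, then curve-fitted and categorized by curve class.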
DT40 TDP1 CPT: growth inhibition of DT40 Tdp1-/-;hTDP1 cells with camptothecin (screen for TDP1 inhibitors). Potency, µM (doses to about 46.2 µM), for the others: at the highest dose activity change, negative = growth inhibition, hits mostly inhibitors. 12% of 420,000 active. chicken DT40 Tdp1-/-;hTDP1 cells + 20 nM CPT, ATP luminescence, 48 h; also: potency is read from the fitted curve at half-maximal effect; nearly all actives have a fitted effect of over 55% in size
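Chicken DT40 Tdp1-/- cells stably complemented with human TDP1 were seeded at 400 cells/well in medium containing 20 nM camptothecin, exposed to pin-transferred compounds, and grown at 37 °C for at least 48 hr. Viability was read as ATP luminescence.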
IL1B secr inh: blocks inflammasome-driven IL-1 beta release; 4.7% of 360,000 active; activity change, % at 57.5 µM; THP-1 LPS/ATP IL-1B secretion, AlphaLISA, 16 h; active compounds read low; in the data active = activity change below about -50%; inconclusive = mostly about -30% to -49%
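THP-1 cells pretreated 1 hr with compounds (up to 57.5 uM final), then stimulated with LPS (250 ng/mL final) plus ATP (1.25 mM final); secreted IL-1B measured by AlphaLISA after 16 hr, decreased signal indicating inhibition.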
TDP1 cell noCPT: qHTS for Inhibitors of human tyrosyl-DNA phosphodiesterase 1 (TDP1): qHTS in cells in absence of CPT; DT40 Tdp1-/- hTDP1 cells, no CPT, ATP luminescence, 48 h; Potency, µM (doses to about 46.2 µM), inactives show top-dose activity change, negative = growth inhibition, most hits filed as inhibitors; 15% of 420,000 active; AID 686978, 2013; also: potency is read from the fitted curve at half-maximal effect; nearly all actives have a fitted effect of over 55% in size
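Seeded 400 DT40-hTDP1 cells/well (vehicle DMSO, no 20 nM CPT); pinned compounds; ≥48 hr at 37 °C; CellTiter-Glo luminescence as viability measure.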
HT1080 IDH1KD tx: HT-1080 IDH1 knockdown cell toxicity (counter line); 2% of 360,000 active; AID 686971; Potency, µM (series often up to 46.1 µM), for inactives: at the highest dose activity, negative = toxicity, most hits filed as cytotoxic; HT-1080 IDH1 knockdown viability, ATP luminescence, 48 h;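 also: potency is read from the fitted curve at half-maximal effect; 0% = DMSO wells and -100% = cell-free medium wells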
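HT-1080-IDH1KD cells (IDH1 knocked down), 750/well in RPMI with 5% FBS, treated with compound 48 h at 37 degrees C. Viability by CellTiter-Glo luminescence, normalised to DMSO and no-cell wells; concentration-response curves classed.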
The depositor's hits bear a star; ? = inconclusive; . = no result given; [ ] = another dose, or the depositor's remark. Unless noted, calls follow the shape of the dose curve; as a rule, active = well fitted curve in the direction sought with a large enough effect; inconclusive = small, poorly fitted or top-dose-only effect, or another doubt; inactive = no such curve, though single readings can be large; an effect the other way counts as inactive or inconclusive. Unless noted, % is scaled to controls: 0 for no effect and ±100 for the full control effect.

SMILES	HT1080NT lethal	DT40 TDP1 CPT	IL1B secr inh	TDP1 cell noCPT	HT1080 IDH1KD tx
COc1ccc(-c2ccc(CN3C(C(C)C)C(=O)N(Cc4cn(CCC5OCCO5)nn4)CCS3(=O)=O)cc2)cc1 (configuration not stated)	-15%	9.2µM*	13	8.2µM*	-26%
CC(C)Cc1ccc(CN2C(C(C)C)C(=O)N(Cc3cn(CCC4OCCO4)nn3)CCS2(=O)=O)cc1 (configuration not stated)	-22%	?	-56*	18µM*	-27%
Cc1ccc(C)c2[nH]c(=O)c(CN(CCN3CCOCC3)Cc3nnnn3CC3CCCO3)cc12 (configuration not stated)	2%	-18%	-3	-8%	-4%
O=C1c2oc3ccccc3c(=O)c2C(c2cccc(Cl)c2)N1c1ccccn1 (configuration not stated)	.	17%	.	?	.
COc1ccc2c(c1)CCCC21NC(=O)N(CC(=O)NC(=O)NCc2ccccc2)C1=O (configuration not stated)	-5%	10%	-6	?	-18%
CC(=O)c1ccccc1-c1ccc2c(c1)CC(CNC(=O)C[C@@H]1C[C@@H](C)NC(=S)N1)O2 (some centres not stated)	.	-8%[9.04 µM]	.	-7%	.
C=CCn1c(COc2ccc(F)cc2)nnc1SCC(=O)NC1CCS(=O)(=O)C1 (configuration not stated)	-2%	-6%	-2	-12%	-4%
COc1cccc(CNC(=O)CCCN2C(=O)C(c3ccccc3)Oc3cccnc32)c1OC (configuration not stated)	-6%	?	-3	?	-13%
O=[N+]([O-])c1cc(Br)c(Nc2ccccc2)c([N+](=O)[O-])c1	?	0.82µM*	-98*	0.92µM*	3.3µM*
COc1ccc(-c2sc3ccccc3c2/C=C/c2ccncc2)cc1	?	?	-4	16µM*	?
Cc1ccccc1-c1nnc(SCC(=O)N(C)C2CCCCC2)o1	.	?	.	-25%	.
O=C(Nc1cccc([N+](=O)[O-])c1)c1ccccc1	-2%	-14%	-13	-1%	10%
COc1ccc2nc(-c3ccc(N)cc3)[nH]c2c1	-13%	?	?	?	-1%
COCC1CCCN(Cc2ccc3c(c2)CN(C(=O)c2cnn(C(C)C)c2)CCO3)C1 (configuration not stated)	.	13%[9.04 µM]	.	-22%	.
COc1ccccc1N1CCN(C(=O)c2cc3ccc4ccc(C)[nH]c4c3n2)CC1	.	?	.	21µM*	.
Cc1ccc(OCCNc2ccc(S(=O)(=O)N3CCCC3)cn2)cc1	-21%	-8%	-15	?	-24%
CCOC(=O)[C@]12CCCC=C1N(Cc1ccc(Cl)cc1Cl)C(=O)[C@H](CC(=O)NCCc1ccccc1OC)C2	?	?	0	23µM*	?
COc1ccc(CNC(=O)C2CC(=O)N(c3ccc(OCC(=O)N4C(C)CCCC4C)cc3)C2)cc1 (configuration not stated)	0%	-3%	-4	?	0%
COC(=O)Nc1ccc(S(=O)(=O)N2CCC(Cc3ccccc3)CC2)cc1	-7%	?	?	21µM*	-24%
O=C(NC(c1cccnc1)C(F)(F)F)c1cc(COc2ccc3c(c2)CCCC3)on1 (configuration not stated)	-16%	4.1µM*	?	2.6µM*	-23%
Cc1ccc(N(CC(=O)NCc2ccccc2)C(=O)CCC(=O)Nc2ccccn2)cc1	3%	-1%	6	1%	1%
COC(=O)CSC1=C(C#N)C(=O)NC(c2ccccc2)S1 (configuration not stated)	5%	2.6µM*	?	2.1µM*	5%
O=C(CCc1nnc(C2CCCCC2)o1)N1CCC(Oc2cccnc2)CC1	-4%	-6%	-1	-13%	-11%
Cc1sc2nc(SCC(=O)N3CCCCC3)[nH]c(=O)c2c1C	-5%	-12%	26	-9%	-6%
COc1cccc(OCc2cc(C(=O)N(C)CCOc3ccc(C)cc3)no2)c1	-2%	-26%	25	-28%	-4%
SMILES	HT1080NT lethal	DT40 TDP1 CPT	IL1B secr inh	TDP1 cell noCPT	HT1080 IDH1KD tx
Cc1ccc(-n2cc(CNCCCN3CCCC3=O)c(-c3ccc(F)cc3)n2)cc1	-22%	?	-68*	18µM*	0%
O=C(Nc1ccc2oc(=O)ccc2c1)c1ccc(-c2ccc(Cl)cc2)o1	17%	-23%	15	-27%	10%
O=C1NC[C@@H](CCCCN2C[C@H](Cc3ccc(O)cc3)N(Cc3ccccc3)C(=O)C2=O)N(CC2CCCCC2)C1=O	15%	-16%	32	-13%	13%
Cc1ccc(Cn2cc(CCC(=O)NC3CCC(C)CC3)c3ccccc32)cc1 (configuration not stated)	.	?	.	13µM*	.
Cc1cc(-c2ccccc2)nc(N/N=C/c2ccc(O)cc2)n1	?	12µM*	-100*	?	?
CCOC(=O)N1CCN(S(=O)(=O)c2ccc(C(=O)Nc3nc4ccccc4s3)cc2)CC1	13%	?	-5	?	9%
COc1cccc(-c2cc(C(=O)NCC3CCCO3)c3cc(C)cc(C)c3n2)c1 (configuration not stated)	1%	23µM*	-9	26µM*	2%
CC(C)(C)c1nn(-c2ccccc2)c2[nH]c(=O)c(CNCc3ccc4c(c3)OCO4)cc12	?	18µM*	42	?	-30%
Cc1nn(CC(=O)NC2CC2)c(=O)c2cc3cc(F)ccc3n12	.	-1%	.	-12%	.
Cc1cccc(C)c1Nc1c(-c2ccccc2F)nc2cccc(C)n12	.	10µM*	.	-78%	.
CCOc1ccc2cc(C(=O)NCc3ccccc3)c(=N)oc2c1	-14%	?	-77*	?	-26%
COc1ccccc1C1OC(c2cccc([N+](=O)[O-])c2)=NN1C(C)=O (configuration not stated)	14%	2%	0	-27%	17%
CN(C)S(=O)(=O)c1ccc(C(=O)N2CCN=C2SCc2cccnc2)cc1	-5%	-16%	15	-36%	-8%
NS(=O)(=O)c1ccc(CCNC(=O)CCC(=O)c2cccs2)cc1	9%	-4%	25	12%	4%
CC(C)=CCC1=C(O)[C@](O)(CC=C(C)C)C(=O)C(C(=O)CC(C)C)=C1O	.	-36%[9.04 µM]	.	-27%[9.04 µM]	.
Cn1c(=O)cc(SCC(=O)N2CCN(c3ccccc3)CC2)c2ccccc21	1%	16µM*	-10	?	1%
CCc1ccc2c(c1)NC(=O)C2(C)Cc1ccc(F)cc1 (configuration not stated)	?	?	25	?	?
C=CCOc1ccccc1/C=N/NC(=O)Cc1ccc(C)cc1	8%	-13%	7	?	12%
O=C1c2ccccc2C(=O)N1CCCc1cn(C[C@H]2CC[C@H](Cn3cc(CCCN4C(=O)c5ccccc5C4=O)nn3)O2)nn1	-1%	-22%	-6	?	-3%
